TROY NFkB inh – blocks TROY-dependent signaling in reporter cells; Q293 LMP1-TROYcd NF-kB luciferase reporter, 4 h; inhibition, % at 10 µM; 0.98% of 360,000 active;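 active = compounds whose plate-normalised and pattern-corrected inhibition of the luciferase reporter signal at the single screening dose is 50% or more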
TWEAK Fn14 block – inhibitors of TWEAK-Fn14 interaction signaling; TWEAK-stimulated Fn14 reporter cells, luciferase luminescence, 8 h; 2% of 360,000 active; inhibition, % at 10 µM; in the data active = inhibition above about 50%
HIF-2a inh – blocks HIF-2a reporter activity. 786-0 RCC cells HIF-2a reporter, luciferase luminescence, overnight. 0.72% of 360,000 active. inhibition, % at 18.8 µM;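 active = inhibition of the luminescence signal of 40% or more relative to plate controls, in a single-dose primary screen at 18.75 µM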
HSP90 inh – HSP90 refolding inhibition in rabbit reticulocyte lysate; 0.91% of 290,000 active; inhibition, % at 5.6 µM; luciferase refolding luminescence, 3 h;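 active = inhibition above the screen-wide mean plus 3 SD, computed separately per campaign, cut at about 16% in these data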;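 also: 0% = DMSO wells and 100% = 60 µM geldanamycin wells; inhibitors lower the luminescence because luciferase stays unfolded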
C8 TRAIL sens – caspase-8 TRAIL sensitization; NB7+C8 cells + TRAIL, ATPlite viability luminescence; inhibition (viability loss, TRAIL sensitization), % at 10 µM; 1% of 360,000 active; AID 624354;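 active = compounds causing at least 50% loss of cell viability in the single-dose screen, relative to plate controls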
aSyn UTR inh – 5' untranslated region of α-synuclein, MLPCN primary screen | inhibition, % (tested at 7.5 µM) | alpha-synuclein 5'UTR reporter, inhibitor activity | 0.82% of 300,000 active; in the data active = inhibition above about 60%;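 also: H4 neuroglioblastoma cells stably carrying SNCA 5'UTR luciferase fusion; 0% = DMSO wells and 100% = positive control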
The depositor's hits bear a star; / = no result shown. Most compounds without a hit are left out; they make up all but 3.9% or so of the library.

SMILES	TROY NFkB inh	TWEAK Fn14 block	HIF-2a inh	HSP90 inh	C8 TRAIL sens	aSyn UTR inh
COCCNC(=O)C1CCCN(C(=O)c2sccc2C)CC1 (stereo not drawn)	-14	-6	4	/	-15	/
CCOC(=O)[C@]12CCCC=C1N(Cc1ccco1)C(=O)[C@H](CC(=O)N1CCSCC1)C2	0	-2	0	/	1	/
CC(C)C(=O)N1CCC1(C)C(=O)Nc1nc2ccccc2[nH]1 (stereo not drawn)	23	-4	4	/	-1	/
CC1(c2ccc(Cl)cc2Cl)NC(=O)N(CC(=O)NCCC2=CCCCC2)C1=O (stereo not drawn)	-10	9	0	/	-4	/
COc1cc(C2C(C#N)=C(N)Oc3cc4c(cc32)OCO4)cc(OC)c1OC (stereo not drawn)	28	-2	22	-1	-49	111*
Cn1nc([N+](=O)[O-])nc1S(C)(=O)=O	18	54*	-4	0	-2	-30
Cc1cccc2c(C(=O)N3CCN(c4ccccc4)CC3)cc(-c3ccncc3)nc12	12	3	-1	2	25	94*
COc1ccc(C2CC(c3ccc(Br)cc3)=NN2C(=O)CSC2=NN3CCCC(=O)N=C3S2)cc1 (stereo not drawn)	-7	3	6	-6	93*	-7
Nc1c(C(=O)NCc2ccccc2)c2nc3ccccc3nc2n1CCCN1CCOCC1	-6	5	8	5	-7	-10
CCCCCCCCN1C(=O)[C@H](CC(=O)NCCc2ccccc2OC)C[C@@]2(C(=O)OCC)CCC=C12	/	/	5	/	-8	/
O=C(C[n+]1ccccc1)Nc1nc2ccccc2s1	40	-7	-15	1	-4	-29
Cc1ccnc(SCc2ccc(C(=O)O)cc2)n1	-12	108*	15	-2	10	20
CC(C)(C)N=C1NC(=NC(C)(C)C)c2ccccc21	-23	53*	-11	1	-9	0
O=C(NC1CCN(Cc2ccccc2)CC1)c1[nH]c(C(F)(F)F)nc1-c1ccccc1	5	-7	19	/	-8	/
C[C@@H]1CN([C@H](C)CO)C(=O)c2cc(C#CC(C)(C)O)cnc2O[C@@H]1CN(C)C(=O)C1CC1	0	-6	9	/	-11	/
CC1CCC(NC(=O)C(NS(=O)(=O)c2ccc(Br)cc2)C(C)C)CC1 (stereo not drawn)	-18	-5	-72	/	0	/
COc1cc2c(cc1OC)C(c1ccc(-c3ccc(Cl)cc3Cl)o1)=NCC2	35	50*	-4	3	25	50
O=C1/C(=C/c2cccnc2)SC(=S)N1c1ccc(F)cc1	-13	24	-9	-1	-15	15
COc1ccc(C(C(=O)Nc2c(C)cccc2C)N2CCN(C)CC2)cc1 (stereo not drawn)	/	/	8	/	6	/
Cc1nnc(SCC(=O)Nc2nsc(-c3ccccc3)n2)s1	-19	9	-14	-1	3	-38
Cc1ccc(C(=O)/C=C/Nc2ccc3c(c2)OCO3)cc1	-8	-9	-196	2	61*	-182
COc1ccccc1Nc1nc(N)nc(CCl)n1	-9	3	5	0	92*	-12
O=C(Nc1ccccc1)c1cccc(N2C(=O)C3C4C=CC(C5CC45)C3C2=O)c1 (stereo not drawn)	-9	12	2	-2	-4	-20
COc1ccc(C(=O)/C(=C/c2cccs2)c2nc3ccccc3o2)cc1	52*	51*	-75	17*	7	-136
Nc1c(C(=O)NCc2ccco2)c2nc3ccccc3nc2n1CCc1ccccc1	66*	72*	-44	7	-1	-9
SMILES	TROY NFkB inh	TWEAK Fn14 block	HIF-2a inh	HSP90 inh	C8 TRAIL sens	aSyn UTR inh
COC(=O)c1cc(NC(=O)CN(c2cccc(OC)c2)S(=O)(=O)c2ccccc2)ccc1Cl	35	51*	34	4	4	16
CCN(CC)S(=O)(=O)c1cc(NC(=O)C(=O)c2c(-c3ccccc3)cc3ccccn23)ccc1C	13	62*	19	13	3	23
CCCCCCCN(C(=O)CCl)c1cccc(C)c1	-9	17	19	5	95*	-31
CCN(CC)CCCNc1nc2ccccc2c2[nH]c3ccc(OC)cc3c12	69*	5	35	/	41	/
COc1ccc(S(=O)(=O)N2CCN(C(=O)c3ccc(NC(C)=O)cc3)CC2)cc1	-10	6	1	/	-7	/
CC(C)C[C@@H]1CN(CCCC[C@H]2CNC(=O)C(=O)N2CCC2CCCCC2)C(=O)C(=O)N1CCC1CCCCC1	-31	61*	-6	/	3	/
CN1CCN(CCC(=O)N/N=C/c2ccccc2F)CC1	11	-10	7	3	2	-4

Source: PubChem BioAssay
